Data from PubChem BioAssay (NCI).
Several values for one entry are separate records, joined by “and”; a condition that tells them apart may be missing. Identical values can stand only once. Compounds without any hit were thinned out: in the full panel of roughly 79,000, 15% have a hit. Unmarked numbers belong to inactive results. Activity calls are given as the source filed them. No stated cut-off is given here; in the data, active means growth inhibition above about 70%; inactive means the rest.

Tests used:
[1] = NCI Yeast Anticancer Drug Screen. Data for the rad50 strain (AID 155);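 further: 0% = growth of vehicle-only cultures of the same strain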; settings: S. cerevisiae rad50 strain growth inhibition, hits give high values
In short: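 Inhibition values express reduced yeast growth in compound-treated cultures relative to vehicle-treated controls.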

[2] = NCI Yeast Anticancer Drug Screen. Data for the mec2-1 strain (AID 157); settings: S. cerevisiae mec2-1 strain, hits give high values
In short: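 Yeast mec2-1 mutant treated with compound. Readout: growth inhibition vs vehicle controls.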

[3] = NCI Yeast Anticancer Drug Screen. Data for the sgs1 mgt1 strain (AID 161);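 further: 0% = growth of cultures given vehicle only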; settings: S. cerevisiae sgs1 mgt1 strain, hits give high values
In short: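 Mutant yeast exposed to compound; growth scored against vehicle-only wells.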

[4] = NCI Yeast Anticancer Drug Screen. Data for the cln2 rad14 strain (AID 165);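 further: 0% = growth equal to vehicle treated cultures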; settings: S. cerevisiae cln2 rad14 strain, hits give high values
In short: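 cln2 rad14 yeast strain; compound exposure; growth inhibition read vs vehicle controls.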

[5] = NCI Yeast Anticancer Drug Screen. Data for the bub3 strain (AID 167); settings: S. cerevisiae bub3 mutant strain, hits give high values
In short: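 Steps: expose the mutant yeast strain to compound; grow alongside vehicle-treated cultures; measure growth; express inhibition against the vehicle cultures.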

[6] = NCI Yeast Anticancer Drug Screen. Data for the mlh1 rad18 strain (AID 175); settings: S. cerevisiae mlh1 rad18 strain growth inhibition, hits give high values
In short: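 Yeast w/ defined DNA-repair lesions; compound exposure; growth vs vehicle controls → % inhibition.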

[7] = at 5.0 µM (retest, dose inferred, filed as 0.5)
[8] = at 50.0 µM (retest, dose inferred, filed as 5.0)

ClCCN(CCCl)c1ccc(C2N(Cc3ccc(Cl)cc3)CCCN2Cc2ccc(Cl)cc2)cc1
growth inhibition [1, 7]: 11% | growth inhibition [1, 8]: 56% | growth inhibition ([1]; at 50.0 µM): 98.5% (active) | growth inhibition [2, 7]: 10% | growth inhibition [2, 8]: 39% | growth inhibition ([2]; at 50.0 µM): 98.5% (active) | growth inhibition [3, 7]: 16% | growth inhibition [3, 8]: 68% | growth inhibition ([3]; at 50.0 µM): 98.8% (active) | growth inhibition [4, 7]: 4% | growth inhibition [4, 8]: 24% | growth inhibition ([4]; at 50.0 µM): 94.9% (active) | growth inhibition [5, 7]: 7% | growth inhibition [5, 8]: 35% | growth inhibition ([5]; at 50.0 µM): 98.8% (active) | growth inhibition [6, 7]: 33% | growth inhibition [6, 8]: 94% (active) | growth inhibition ([6]; at 50.0 µM): 98.4% (active)

CC[C@H](C)c1occ2c(O)c(C(=O)O)c(=O)cc-2c1C
growth inhibition [1, 7]: 56% | growth inhibition [1, 8]: 98% (active) | growth inhibition ([1]; at 50.0 µM): 24.5% | growth inhibition [2, 7]: 71% (active) | growth inhibition [2, 8]: 99% (active) | growth inhibition ([2]; at 50.0 µM): -2.7% | growth inhibition [3, 7]: 99% (active) | growth inhibition [3, 8]: 99% (active) | growth inhibition ([3]; at 50.0 µM): 12.2% | growth inhibition [4, 7]: 31% | growth inhibition [4, 8]: 99% (active) | growth inhibition ([4]; at 50.0 µM): 3.2% | growth inhibition [5, 7]: 74% (active) | growth inhibition [5, 8]: 99% (active) | growth inhibition ([5]; at 50.0 µM): 12.2% | growth inhibition [6, 7]: 88% (active) | growth inhibition [6, 8]: 98% (active) | growth inhibition ([6]; at 50.0 µM): 81.2% (active)

COC1=CC(C)(C)C=C([Se][Se]C2=CC(C)(C)C=C(OC)C2=O)C1=O
growth inhibition [1, 7]: 82% (active) | growth inhibition [1, 8]: 79% (active) | growth inhibition ([1]; at 50.0 µM): 83.5% (active) | growth inhibition [2, 7]: 83% (active) | growth inhibition [2, 8]: 76% (active) | growth inhibition ([2]; at 50.0 µM): 88.9% (active) | growth inhibition [3, 7]: 86% (active) | growth inhibition [3, 8]: 87% (active) | growth inhibition ([3]; at 50.0 µM): 83% (active) | growth inhibition [4, 7]: 77% (active) | growth inhibition [4, 8]: 75% (active) | growth inhibition ([4]; at 50.0 µM): 68.5% | growth inhibition [5, 7]: 71% (active) | growth inhibition [5, 8]: 61% | growth inhibition ([5]; at 50.0 µM): 64.7% | growth inhibition [6, 7]: 81% (active) | growth inhibition [6, 8]: 79% (active) | growth inhibition ([6]; at 50.0 µM): 85.5% (active)

O=[N+]([O-])[O-].O=[N+]([O-])[O-].[Au].[Au].c1ccc([P-]c2ccccc2)cc1.c1ccc([P-]c2ccccc2)cc1
growth inhibition [1, 7]: 62% | growth inhibition [1, 8]: 94% (active) | growth inhibition ([1]; at 50.0 µM): 87.8% (active) | growth inhibition [2, 7]: 47% | growth inhibition [2, 8]: 95% (active) | growth inhibition ([2]; at 50.0 µM): 91.4% (active) | growth inhibition [3, 7]: 59% | growth inhibition [3, 8]: 96% (active) | growth inhibition ([3]; at 50.0 µM): 91.3% (active) | growth inhibition [4, 7]: 29% | growth inhibition [4, 8]: 96% (active) | growth inhibition ([4]; at 50.0 µM): 89.5% (active) | growth inhibition [5, 7]: 53% | growth inhibition [5, 8]: 96% (active) | growth inhibition ([5]; at 50.0 µM): 88.9% (active) | growth inhibition [6, 7]: 72% (active) | growth inhibition [6, 8]: 95% (active) | growth inhibition ([6]; at 50.0 µM): 86.7% (active)

O=C1NC(=O)C([N+](=O)[O-])C(=O)N1
growth inhibition [1, 7]: 0% | growth inhibition [1, 8]: -5% | growth inhibition ([1]; at 50.0 µM): 62.9% | growth inhibition [2, 7]: -14% | growth inhibition [2, 8]: -4% | growth inhibition ([2]; at 50.0 µM): 30.1% | growth inhibition [3, 7]: 9% | growth inhibition [3, 8]: -8% | growth inhibition ([3]; at 50.0 µM): 34.5% | growth inhibition [4, 7]: 29% | growth inhibition [4, 8]: 39% | growth inhibition ([4]; at 50.0 µM): 48.5% | growth inhibition [5, 7]: 15% | growth inhibition [5, 8]: 43% | growth inhibition ([5]; at 50.0 µM): 66.8% | growth inhibition [6, 7]: 10% | growth inhibition [6, 8]: 16% | growth inhibition ([6]; at 50.0 µM): 18.8%

O=[n+]1c2ccccc2n([O-])c2ccccc21.[Cl][Ni][Cl]
growth inhibition [1, 7]: 96% (active) | growth inhibition [1, 8]: 99% (active) | growth inhibition ([1]; at 50.0 µM): 90.8% (active) | growth inhibition [2, 7]: 75% (active) | growth inhibition [2, 8]: 100% (active) | growth inhibition ([2]; at 50.0 µM): 92.7% (active) | growth inhibition [3, 7]: 89% (active) | growth inhibition [3, 8]: 99% (active) | growth inhibition ([3]; at 50.0 µM): 92.3% (active) | growth inhibition [4, 7]: 33% | growth inhibition [4, 8]: 98% (active) | growth inhibition ([4]; at 50.0 µM): 90.6% (active) | growth inhibition [5, 7]: 68% | growth inhibition [5, 8]: 100% (active) | growth inhibition ([5]; at 50.0 µM): 89% (active) | growth inhibition [6, 7]: 92% (active) | growth inhibition [6, 8]: 96% (active) | growth inhibition ([6]; at 50.0 µM): 91.9% (active)

COc1ccc(CC2C(=O)NC(C)C(=O)N(C)C3C(=O)N(C)C(Cc4ccc(O)c(c4)Oc4ccc(cc4)C3O)C(=O)NC(C)C(=O)NC(C)C(=O)N2C)cc1 (stereo not given)
growth inhibition [1, 7]: -8% | growth inhibition [1, 8]: 80% (active) | growth inhibition ([1]; at 50.0 µM): 75.9% (active) | growth inhibition [2, 7]: 29% | growth inhibition [2, 8]: 69% | growth inhibition ([2]; at 50.0 µM): 47.5% | growth inhibition [3, 7]: 12% | growth inhibition [3, 8]: 63% | growth inhibition ([3]; at 50.0 µM): 54.3% | growth inhibition [4, 7]: 27% | growth inhibition [4, 8]: 88% (active) | growth inhibition ([4]; at 50.0 µM): 84.5% (active) | growth inhibition [5, 7]: 19% | growth inhibition [5, 8]: 81% (active) | growth inhibition ([5]; at 50.0 µM): 65.4% | growth inhibition [6, 7]: 10% | growth inhibition [6, 8]: 87% (active) | growth inhibition ([6]; at 50.0 µM): 63%

CC(=O)Nc1ccccc1[As](O[As](c1ccccc1)c1ccccc1NC(C)=O)c1ccccc1 (stereo not given)
growth inhibition [1, 7]: 39% | growth inhibition [1, 8]: 99% (active) | growth inhibition ([1]; at 50.0 µM): 99.5% (active) | growth inhibition [2, 7]: 24% | growth inhibition [2, 8]: 100% (active) | growth inhibition ([2]; at 50.0 µM): 99.6% (active) | growth inhibition [3, 7]: 66% | growth inhibition [3, 8]: 100% (active) | growth inhibition ([3]; at 50.0 µM): 99.5% (active) | growth inhibition [4, 7]: 37% | growth inhibition [4, 8]: 99% (active) | growth inhibition ([4]; at 50.0 µM): 99.4% (active) | growth inhibition [5, 7]: 11% | growth inhibition [5, 8]: 100% (active) | growth inhibition ([5]; at 50.0 µM): 99.5% (active) | growth inhibition [6, 7]: 53% | growth inhibition [6, 8]: 99% (active) | growth inhibition ([6]; at 50.0 µM): 99.5% (active)

CCCOc1ccc(/C=C/[N+](=O)[O-])cc1
growth inhibition [1, 7]: 11% | growth inhibition [1, 8]: 17% | growth inhibition ([1]; at 50.0 µM): 52.3% | growth inhibition [2, 7]: -1% | growth inhibition [2, 8]: 17% | growth inhibition ([2]; at 50.0 µM): 96.3% (active) | growth inhibition [3, 7]: -1% | growth inhibition [3, 8]: 11% | growth inhibition ([3]; at 50.0 µM): 50.9% | growth inhibition [4, 7]: 1% | growth inhibition [4, 8]: 20% | growth inhibition ([4]; at 50.0 µM): 93.5% (active) | growth inhibition [5, 7]: -1% | growth inhibition [5, 8]: 13% | growth inhibition ([5]; at 50.0 µM): 37% | growth inhibition [6, 7]: 3% | growth inhibition [6, 8]: 11% | growth inhibition ([6]; at 50.0 µM): 36%

CCCCCCCCCCCC1CCCC(C)N1 (stereo not given)
growth inhibition [1, 7]: 8% and 28% | growth inhibition [1, 8]: 98% (active) and 92% (active) | growth inhibition ([1]; at 50.0 µM): 91.1% (active) and 91.6% (active) | growth inhibition [2, 7]: 19% and 26% | growth inhibition [2, 8]: 98% (active) and 88% (active) | growth inhibition ([2]; at 50.0 µM): 93.3% (active) | growth inhibition [3, 7]: 17% and 32% | growth inhibition [3, 8]: 98% (active) and 90% (active) | growth inhibition ([3]; at 50.0 µM): 93.3% (active) and 92.5% (active) | growth inhibition [4, 7]: 10% and 49% | growth inhibition [4, 8]: 94% (active) and 95% (active) | growth inhibition ([4]; at 50.0 µM): 90.5% (active) and 91% (active) | growth inhibition [5, 7]: 24% and 32% | growth inhibition [5, 8]: 97% (active) and 85% (active) | growth inhibition ([5]; at 50.0 µM): 91.8% (active) and 91.5% (active) | growth inhibition [6, 7]: 13% and 36% | growth inhibition [6, 8]: 98% (active) and 86% (active) | growth inhibition ([6]; at 50.0 µM): 92.1% (active) and 91.3% (active)
